Screens from PubChem.
MPTP inh – permeability transition pore inhibition; isolated mouse mitochondria, Ca2+ swelling absorbance, 30 min; inhibition, % at 10 µM; hit rate 1.4% among 360,000; AID 602449;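 active means inhibition of 50% or more, scaled per plate between neutral and stimulator controls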;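 further: 0% = DMSO wells given calcium and 100% = 1 mM EGTA wells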
SKN-1 block – blocks SKN-1 activity in C. elegans. AID 624304. hit rate 0.49% among 360,000. inhibition, % at 21.8 µM. C. elegans VP596 Pgst-4::GFP/RFP ratio, acrylamide-induced, 24 h;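 active means interference check ratio from 0.5 to 1.5 plus GFP to RFP signal ratio inhibition reaching or exceeding a fixed threshold, cut at about 30% in these data, passing the limit was not always enough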
CendR NRP1 mod – modulators of CendR peptide binding to human neuropilin-1 | inhibition, % at 25 µM | FAM-RPARPAR peptide binding to NRP-1, fluorescence polarization | AID 602438 | hit rate 0.85% among 360,000;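 active means inhibition or corrected inhibition above about 18%, plus a signal ratio from 0.5 to 1.5, limit read from the data, passing the limit was not always enough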
F508del corr – correctors of CFTR F508del function in bronchial epithelial cells | CFBE cells, YFP halide quenching; stimulated with forskolin plus potentiator P3; % fluorescence drop versus neutral controls | activity (quench increase), % at 7.58 µM | hit rate 0.36% among 350,000 | AID 720511;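 active means mean added fluorescence quench of at least 8% versus neutral control, with both replicates also reaching 8%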;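 further: cells transiently co-express mutant CFTR-F508del with the halide-sensitive YFP; corrector assay measuring rescue of mutant channel to the surface after 24 h compound exposure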
ATG4B inh – ATG4B (human) cysteine protease inhibition; Q9Y4P1; ATG4B cleavage of LC3-PLA2, NBD-HPC fluorescence, 1 h; inhibition, % at 8.33 µM; hit rate 0.51% among 340,000; in the data active means inhibition above about 40%
Target sequence (Q9Y4P1 whole entry, looked up): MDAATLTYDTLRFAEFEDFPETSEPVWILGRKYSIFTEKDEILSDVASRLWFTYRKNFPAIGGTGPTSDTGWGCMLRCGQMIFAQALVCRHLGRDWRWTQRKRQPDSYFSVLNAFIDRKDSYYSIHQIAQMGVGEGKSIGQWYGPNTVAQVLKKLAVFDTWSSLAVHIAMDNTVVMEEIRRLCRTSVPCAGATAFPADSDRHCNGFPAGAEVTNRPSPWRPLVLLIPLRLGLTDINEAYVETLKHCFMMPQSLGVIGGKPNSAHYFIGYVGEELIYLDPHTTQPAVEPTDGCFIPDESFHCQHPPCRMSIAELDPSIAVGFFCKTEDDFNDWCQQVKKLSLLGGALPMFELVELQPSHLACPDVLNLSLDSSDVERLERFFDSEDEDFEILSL
* = called active by the depositor; · = no result given. Most compounds without a hit are left out; they make up all but 2.7% or so of the library.

SMILES	MPTP inh	SKN-1 block	CendR NRP1 mod	F508del corr	ATG4B inh
O=C(NCC(c1cccs1)N1CCOCC1)c1ccc(OCc2ccccc2)cc1 (stereo not drawn)	0	-2	1	9.1*	-8
COc1ccc(O)c(CNn2c(-c3ccc(Br)cc3)nc3ccccc3c2=O)c1	5	5	4	6	-4
Oc1cccc(Nc2c3ccccc3nc3ccccc23)c1	3	36*	9	0	-1
C/C=C/c1ccc2c(c1)O[C@H](CN(C)C(=O)c1ccccc1)[C@H](C)CN([C@@H](C)CO)S2(=O)=O	·	·	·	0	·
C[C@@H]1CCCCO[C@@H](CN(C)Cc2ccc(Cl)c(Cl)c2)[C@@H](C)CN([C@@H](C)CO)C(=O)c2cc(NC(=O)c3ccccc3)ccc2O1	·	·	·	-3	·
C[C@@H]1CCCCO[C@@H](CN(C)Cc2ccc(C(=O)O)cc2)[C@@H](C)CN([C@@H](C)CO)C(=O)c2cc(NC(=O)Nc3ccccc3)ccc2O1	·	·	·	-2	·
CO[C@@H]1CN(C)C(=O)c2cc(NC(=O)Nc3ccccc3)ccc2OC[C@@H](C)N(CC2CC2)C[C@@H]1C	·	·	·	0	·
NNC(=O)[C@@H]1C[C@@H]1c1ccccc1	1	1	8	0	-5
Fc1ccccc1NC(=S)Nc1cccc2cnccc12	0	6	44*	-2	-4
Cc1cccc(NC(=O)Nc2ccc3c(c2)C(=O)N(C)[C@H]2CC[C@@H](CC(=O)NCc4ccccc4Cl)O[C@@H]2CO3)c1	·	·	·	-1	·
O=C1c2ccc(Cl)cc2S(=O)(=O)c2cccc(C(=O)N3CCC(Cc4ccccc4)CC3)c21	0	-6	26*	5	-15
CC(C)C(OC(=O)C1=Cc2ccccc2OC1)C(=O)NC1CCCC1 (stereo not drawn)	5	36*	10	·	-1
O=C(O)CCCN1C(=O)/C(=C/C=C/c2ccco2)SC1=S	2	20	-141	-3	52*
CC(C)NC(=O)N[C@H]1CC[C@@H](CCNC(=O)C2CCOCC2)O[C@H]1CO	·	·	·	1	·
C[C@@H]1CN([C@H](C)CO)C(=O)c2cc(NS(=O)(=O)c3ccccc3)ccc2O[C@H]1CN(C)C(=O)Nc1ccc(F)cc1	·	·	·	3	·
O=C(COc1ccc(Br)cc1CO)Nc1ccc(S(=O)(=O)N2CCCCC2)cc1	2	-14	25*	2	-10
CCOCCCNC(=O)C(c1ccc(Cl)cc1)N1CCC2(CC1)OCCO2 (stereo not drawn)	2	37*	5	·	-2
C[C@H](NC(=O)C[C@@H]1CC[C@@H](NC(=O)c2cccnc2)[C@@H](CO)O1)c1ccccc1	·	·	·	1	·
O=C1CN(S(=O)(=O)Cc2ccccc2)C[C@@H]2[C@@H](c3ccc(C#Cc4cccc(F)c4)cc3)[C@H](CO)N12	·	·	·	8.1*	·
CCOC(=O)C1(CCOc2ccccc2)CCN(Cc2ccc(C)o2)CC1	3	-16	9	3	3
c1csc(Cn2nnnc2CN2CCN(c3nc4ccccc4s3)CC2)c1	0	36*	-8	·	-16
COc1cccc(C#Cc2ccc3c(c2)[C@H]2[C@H](CCN2C(=O)c2ccc4c(c2)OCO4)[C@@H](CO)N3)c1	·	·	·	-1	·
Cc1ccc(S(=O)(=O)N(C)C[C@H]2OCCCC[C@H](C)Oc3ccc(NC(=O)c4ccccc4)cc3C(=O)N([C@@H](C)CO)C[C@@H]2C)cc1	·	·	·	-1	·
O=C(C[C@@H]1C=C[C@H](NC(=O)C2CCOCC2)[C@@H](CO)O1)Nc1ccc(-c2ccccc2)cc1	·	·	·	0	·
Cc1ccc(NS(=O)(=O)c2cccc(C(=O)NC3CCN(Cc4ccccc4)CC3)c2)cc1	3	6	0	0	-13
SMILES	MPTP inh	SKN-1 block	CendR NRP1 mod	F508del corr	ATG4B inh
C[C@H](CO)N1C[C@H](C)[C@@H](CN(C)S(C)(=O)=O)Oc2ccc(NC(=O)NC3CCCCC3)cc2C1=O	-1	6	31*	-1	-3
CCC(=O)N(C)C[C@@H]1Oc2ncc(/C=C/c3ccccc3)cc2C(=O)N([C@@H](C)CO)C[C@@H]1C	·	·	·	0	·
COc1ccc(OC)c(/C=C/C(=O)OCC(=O)NCc2ccccc2)c1	0	-13	32*	4	-1
Cc1noc(C)c1S(=O)(=O)Nc1cccc2c1O[C@H](CN(C)C(=O)Nc1ccc(C(F)(F)F)cc1)[C@H](C)CN([C@@H](C)CO)C2=O	·	·	·	-1	·
C[C@@H]1CN([C@@H](C)CO)C(=O)c2cccc(N(C)C)c2O[C@@H]1CN(C)C(=O)Nc1ccc(F)cc1	·	·	·	1	·
O=C(Nc1ccccc1)c1ccc2nc(-c3ccco3)c(-c3ccco3)nc2c1	2	11	-60	·	17
COc1ccccc1-n1c(SCC(=O)N2CCCC2)nnc1-c1ccccc1	0	6	21*	-2	-7
CN(C)S(=O)(=O)NCCNC(=O)c1cc(OCC(F)(F)F)ccc1OCC(F)(F)F	1	8	3	0	-5
Cc1nc2ccc(S(=O)(=O)NCC(=O)N(C)Cc3ccccc3)cc2s1	1	11	26*	2	-10
N#CC1c2ccccc2-c2ccccc2N1C(=O)c1ccccc1 (stereo not drawn)	2	-11	14	11*	·
O=C1CN(S(=O)(=O)c2cc(Cl)ccc2Cl)c2ccccc2N1	2	16	22*	-1	-5
CN1CCN(c2ccc(NC(=O)c3cc4ccccc4o3)cc2)CC1	1	34	-3	-2	-1
O=[N+]([O-])c1ccc(Cl)c2c1C1C=CCC1C(c1ccccn1)N2 (stereo not drawn)	2	26	28*	-1	0
Fc1ccc(CNc2nc(-c3ccccc3)nc3ccccc23)cc1	2	46*	0	1	14
CC(C)(C)OC(=O)C[C@H]1C/C=C\C[C@@H](CC(=O)NCCO)C(=O)NC[C@@H](c2ccccc2)OC1=O	-2	6	20*	0	-10
Cc1sc2ncn(CC(=O)NCCCC(=O)N3CCC(C(N)=O)CC3)c(=O)c2c1C	0	18	8	-2	0
COc1ccc(C2=NN(C(=O)c3cccs3)C(c3ccccc3O)C2)cc1 (stereo not drawn)	8	-3	4	-1	-2
C/C=C/c1ccc([C@H]2[C@@H](CO)N(C(C)=O)[C@@H]2CNC(=O)c2ccncc2)cc1	·	·	·	-1	·
CC(C)C[C@@H]1NC(=O)[C@H]2C[C@@H](C(=O)NCCCCCN)[C@@H](c3cccc(OCCO)c3)N2C1=O	·	·	·	-1	·
CCSc1nnc(NC(=O)c2ccc(Br)s2)s1	-1	-24	-10	·	5
Clc1ccc(N=c2ssnc2Cl)cc1	4	92*	-3	·	-18
Cc1cc(=O)[nH]c(SCC(=O)O)c1C#N	0	14	-12	·	-2
COc1ccc(NC(=O)Nc2ccc3c(c2)[C@@H]2C[C@H](CC(=O)NCc4ccc5c(c4)OCO5)O[C@H](CO)[C@@H]2O3)cc1	·	·	·	1	·
COCC(C)n1c(C)cc(C(=O)COC(=O)c2ccc3c(c2)NC(=O)CS3)c1C (stereo not drawn)	1	1	30*	-2	-6
CC(OC(=O)CCCC(=O)Nc1ccc(F)cc1)C(=O)c1ccccc1 (stereo not drawn)	-3	26	3	9.4*	4
